Measurements as given in the supplement of paper PMC3334620.
Over roughly 33,000 sequences, “E-score (-0.5 to 0.5)” has its median near -0.035; the highest 2% begin near 0.34. Many of the other results were omitted from the sample, so the highest values are more common in it than they were.

Each sequence was assayed against T1, Mot3 (UniProt P54785) (assay: PBM E-score (8-mer binding enrichment) (E-score (-0.5 to 0.5)); higher = stronger / more preferred TF binding). Conditions: protein concentration: 200 nM; construct: GST-full length.
T1 sequence: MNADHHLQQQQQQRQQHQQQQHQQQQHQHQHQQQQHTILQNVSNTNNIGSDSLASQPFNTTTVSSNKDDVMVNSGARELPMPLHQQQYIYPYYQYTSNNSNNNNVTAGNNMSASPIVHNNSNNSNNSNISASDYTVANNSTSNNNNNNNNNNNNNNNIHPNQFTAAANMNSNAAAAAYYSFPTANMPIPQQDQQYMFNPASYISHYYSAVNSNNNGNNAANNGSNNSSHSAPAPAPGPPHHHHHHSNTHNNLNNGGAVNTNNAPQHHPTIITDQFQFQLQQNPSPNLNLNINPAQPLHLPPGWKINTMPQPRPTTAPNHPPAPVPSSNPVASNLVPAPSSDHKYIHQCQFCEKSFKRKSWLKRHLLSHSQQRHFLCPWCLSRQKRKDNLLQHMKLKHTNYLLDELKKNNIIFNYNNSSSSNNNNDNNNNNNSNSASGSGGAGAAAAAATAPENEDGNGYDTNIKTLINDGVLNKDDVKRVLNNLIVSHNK
Procedure: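 Universal 'all 10-mer' protein binding microarrays (Agilent AMADID 015681) probed with GST-tagged S. cerevisiae TFs (full-length or DBD) made by in vitro transcription/translation (PURExpress), about 100-200 nM. Bound TF was detected with fluorescent anti-GST. Each ungapped 8-mer (which stands for itself and its reverse complement) is scored by the PBM enrichment score (E-score), a modified Wilcoxon-Mann-Whitney statistic from -0.5 to +0.5, computed with the Universal PBM Analysis Suite. Scale: above 0.35 generally sequence-specific binding.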

Sequence	PBM E-score
ATGTAAGC	0.267
CGGCAACG	-0.0123
ATGAACAT	0.252
GTCATTCA	-0.067
ACTTAAGG	0.157
GGGGTCTA	-0.0481
ATACACAG	0.332
GAGGAACA	0.176
CCCTGCGA	-0.212
GTTGTTAA	0.275
ATGAACTG	0.0964
AGAGGTTA	0.0342
GTAGCCTA	0.177
ATCGAACA	-0.0411
CGACAGGA	0.0979
GCGTGTAC	0.337
CTTGCCGA	-0.0816
CGTTGGCA	0.00506
CCCTTCGA	0.0666
TCTACACA	0.361
AAGTTCCC	-0.309
AGATGTTA	0.158
GAGGCAAA	0.328
CCATACTC	-0.245
CTGCCTCC	-0.215

Sequence	PBM E-score
CTTAGGCC	-0.0744
ATTACAAA	0.347
CAAGGTGC	0.0747
CATGTAGC	0.276
ATAGGCGC	0.249
GGGCAAGA	0.0525
GACTTCCA	-0.126
CCATGTTA	0.339
GTGTAGTA	0.292
ATACTTAA	0.173
CGTGTATA	0.4
AACATGTT	0.387
AAGGCTGC	-0.00639
CCGTATAG	-0.208
AGGCACAC	0.487
AAACGTGA	0.178
GCCCCCTA	-0.355
AAATGCCC	-0.192
CCTGAACA	0.23
ATGTTAAC	0.397
CATTACAC	0.384
ACGGCAAG	-0.116
AAGTCCAC	-0.187
TAAGGTGA	-0.0657
ACCGGTGA	-0.16

Sequence	PBM E-score
GTTACATA	0.333
GCTTGGCA	-0.105
AGTACCAA	0.013
GTCACCTA	-0.0234
CCGCTAAC	-0.0566
ATTCAATA	0.0942
CTACACTA	0.135
AGGGACCA	-0.201
CTATGTTA	0.329
CCGCGGGA	-0.23
CGATTAAG	0.108
CTCGTGTC	0.184
AAAAGATG	0.11
AAGGCACA	0.492
GACTGTGA	-0.0263
GCTTCCTA	0.106
CTTACATC	0.163
TAGCACGA	-0.0559
TGAGGCCA	0.0399
ATTCCTAA	0.105
TTAGGAAA	0.351
ATCGCTTC	-0.178
GGCATGCA	0.146
ATTCTGTC	-0.0735
GATAGGCC	0.0586

Sequence	PBM E-score
CGTTTACC	0.0878
CAGGTACG	0.409
AATGTAAC	0.218
GTCTCGCA	-0.238
CTGCGTAA	0.302
AGGGTACC	0.0598
TTCCTAAA	0.408
AGGCACTA	0.484
AAAGGCGC	0.371
GACACTAA	-0.106
ATGAACTC	-0.14
ACTTTCCC	0.0581
ACAGGCAA	0.489
TAACTCCA	-0.179
GCACAACC	-0.0592
GCGGCAAC	-0.0624
ACAGGAGG	-0.0434
TTCAGGAA	0.337
GTACATAA	0.306
GAATACAC	0.363
CCAGGCAC	0.487
GAAGATAC	-0.078
GCGTGTGA	0.177
CTAGGCAG	-0.0742
CATTAACA	0.299

Sequence	PBM E-score
AGCGTGTA	0.406
TCAACACA	0.353
ACGTCGCC	-0.00307
CAAAGGCA	0.479
CATAGGCC	0.135
AGGAAACC	0.42
CCGCAAGG	-0.128
GGCACCGA	0.356
AAACAAGC	0.0864
ATTTAGGC	0.339
GTAATCCA	0.225
ACACGGTC	0.349
ATGCGTGG	-0.214
CGCTCAGA	0.0235
CGCAGGCC	0.123
AGATGTAT	0.133
GGATGAAC	-0.105
AGCCCGAT	-0.195
CGTTTACA	0.349
ATGTAACC	0.166
CGGAGGTA	-0.0405
AGTTATAA	0.163
ACATGAAT	0.294
AGCCAACG	0.0732
ACAGGTGA	0.0111

Sequence	PBM E-score
CGACAGAA	-0.216
AGTATCGA	0.122
GTTAGGCA	0.454
AAGTGCCC	-0.177
CGATTTGC	-0.216
AAAGGGGG	-0.0401
CGTCGCAA	-0.149
AGGAACAC	0.404
ATCTCCGA	-0.0589
CGTGTTTA	0.346
ATAAGGCA	0.46
TGAGGAAA	0.0921
CCTGCAGA	0.303
ATCTACCG	-0.115
ATTCCTGA	0.136
AGAATCAC	-0.211
AGTCAGTG	-0.157
CTCTACCA	-0.192
ACGGTGCA	0.184
AGGAACCT	0.458
ACATGTTA	0.397
CCTTAAGA	0.0196
AGGTCGAA	0.00993
CGCGTGTC	0.196
AGGCGAAC	-0.0626

Sequence	PBM E-score
TTAGGGAA	0.0178
GTGTAATA	0.375
AATGAGGT	-0.0627
ACATCTTA	0.0996
ACTCAAAA	-0.0489
CTTTCCTC	0.0989
AGTGTACA	0.273
GGAAGGGA	-0.292
GACCTCGA	-0.139
AGGTGTGC	0.0416
GAGTCGAA	-0.0456
ATAGGGAT	0.0533
GAACACGA	0.187
CTACTGGA	-0.174
AATACATG	0.413
CTACATCA	0.112
GCGCAAGC	-0.172
ACAATACC	0.172
GCAGGACC	-0.237
ACAGGTTA	0.155
AACTTCCT	0.15
ACCGTGTA	0.397
ATACACTA	0.124
AAACCTCG	-0.21
CAGACCGG	-0.14

Sequence	PBM E-score
AACTTCGC	-0.0198
TAGGGTCA	-0.0851
TTAGGCAA	0.481
AGTGTCAA	-0.0255
GTTACACA	0.357
CTAAAGGC	0.35
AATAGGCT	0.161
GGGAGGCA	0.364
TGCAGGAA	0.443
TACATGTA	0.408
AGGCAACT	0.484
CGTCTGTA	0.135
AGAGGAAC	0.0727
AGACATGC	0.0904
CCCGTGTC	0.082
AGATAGTC	-0.0427
CCATGTAA	0.411
AGGCAAAA	0.467
GCTTTACA	0.325
ACAAGTGC	0.201
GGTACCTA	0.424
GACTCCAC	-0.34
CGGCACGA	0.00099
GGGAGGGA	-0.149
ATAGGTAC	0.406

Sequence	PBM E-score
TATGGCAA	-0.0849
ATCAACAT	0.339
AGGTACGC	0.444
GTACCCAC	0.0626
AGTTCCGG	-0.359
AATAAGGA	0.0872
CTTACGTA	0.211
GAAGGCCC	0.122
CGAAGGCC	-0.0438
CGTTCCTC	0.167
GGGAAACC	-0.00353
CAGGTTCG	-0.00261
GAAGGGAA	-0.213
AGGAACTA	0.38
TGGAGGAA	0.0436
CGCACGAC	-0.0534
CCTACTTC	-0.0137
AGGAACCC	0.444
CGCGTGCC	0.433
ATACACCA	0.129
CCTTTACA	0.392
AATGCCGA	-0.249
TCCGGAGA	-0.297
CATTCAGC	-0.12
CCATCTAG	-0.0951

Sequence	PBM E-score
CGTGTTTC	0.106
ACAAGGCC	0.0968
CTATTACC	0.142
AAGGCACT	0.486
ACAACAAT	0.182
AACTGGAT	-0.153
GGGCAATA	-0.132
TCGGAACA	0.056
GAGCCTGA	0.26
ATATGCGC	0.0367
GCGACGAA	-0.154
ACTGCCTA	0.199
CTCAAGCC	-0.236
AAGTAGGG	-0.08
AGGAAAAC	0.416
GCATGATA	0.0933
ACACCTGG	0.104
CTCTGTGC	0.00777
ATTCTCTC	-0.103
CTAAGGCC	-0.0134
AATTTCCG	-0.0949
ACGCACCT	0.129
TAGCCAAA	-0.0612
ACGGTGCG	0.0148
CGTGTACA	0.388

Sequence	PBM E-score
AACAGGAT	0.0971
GGAGAAAC	-0.149
GAGGCACC	0.463
AGACATGA	0.198
GAATCGGC	-0.269
GGAAGGTA	0.251
TCATTACA	0.359
GATAGGAA	0.197
TCAGACCA	-0.201
CCTATGCC	-0.0577
TGTTAAAA	0.343
AGGATACA	0.157
CCCTAGTC	-0.163
TTAACGAA	0.128
CTGCAATC	-0.0301
ATCCATAG	-0.206
AGTTCCTG	0.403
CTTCCACA	-0.14
TACAGTCA	0.191
AAGATTGT	0.126
AATATGTA	0.277
AACGTGCG	0.0588
ACATGTCT	0.235
TTGCCCAA	0.111
ACGTACCG	0.00315

Sequence	PBM E-score
AGAAGTGG	-0.199
CACGTGGC	-0.0488
CAAGTCGA	-0.156
AATTGCCG	-0.145
TAGAGGCA	0.389
CGGGCAAA	0.0704
AAATTACA	0.365
CATGTATC	0.277
AACAGGTA	0.269
ACAGATCG	-0.134
ACGTTAAC	0.25
CGCGTAAC	0.225
CCAAAGTC	-0.189
ATACAGGC	0.333
ATTACATG	0.435
ACAGGCAT	0.409
GCTGGACC	-0.332
GCACTCCC	-0.112
AAGCGACG	-0.15
TCATAACA	0.255
CTTACACA	0.3
CATCTGGC	-0.139
AACACGAT	0.349
ATTGCCTC	0.331
AACTTGCC	0.204

Sequence	PBM E-score
AGCATAAC	0.0259
AACACGAA	0.33
CGACTTGC	-0.263
CGAGAACG	-0.206
CGACATAA	0.0835
CCAGGCCA	-0.29
ACAAGGCT	0.111
AGGCAAGA	0.477
AACATTTA	0.244
AGGAACCA	0.419
ATGTTTAC	0.374
TCTGGTAA	-0.0343
GAGTAATA	0.147
GCATTCTA	0.0333
GAACATAA	0.0111
ATCCATCA	-0.0789
TACATAGA	0.357
TATGTTAA	0.396
ACACGCGT	0.36
ACACGTTA	0.345
GAAGGCGC	0.362
ATACCTCG	0.121
GAGGTAAA	0.0852
ATTCCTTG	0.0459
GAAGGAAA	0.454

Sequence	PBM E-score
CGCCCCCG	-0.351
TGCCTAAA	0.476
AGGTACCC	0.361
GAGGTACC	-0.0594
TGGAACAA	0.136
CCCCTAAG	-0.313
AAGGTCTG	-0.0775
CTTGGCGA	-0.105
AGATTACT	0.101
GCGTTACC	0.0266
TCTGTACA	0.235
ACGCGGAG	0.105
ATCCTTAA	0.00499
TTAAGTAA	0.0348
ACGTACGG	-0.163
CCGGTACG	-0.199
AGGTACTC	0.333
CAAATGTA	0.272
GGACCGCC	-0.212
